# The panel holds about 83,000 compounds, 20% with a hit somewhere; the sample as a whole holds those more often.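 Negative percent growth values reflect cell death: -40 means 40% of the cells present at the start died, and -100 means all died.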 Unmarked numbers belong to inactive results. Active and inactive are the calls of the source. How the source made its calls: active means growth percent below 10; inactive means the rest.
# Columns and labels:
# Assay in all cases: NCI-60 one-dose screen, 48 h (100 = growth as untreated, 0 = no growth, -100 = all killed)
# Conditions in all cases: 10 µM unless noted
# [1] = tested on: MOLT-4 leukemia
# [2] = tested on: SR leukemia
# [3] = tested on: OVCAR-8 ovarian
# [4] = tested on: OVCAR-5 ovarian
# [5] = tested on: OVCAR-4 ovarian
# [6] = tested on: SK-OV-3 ovarian
# [7] = tested on: IGROV1 ovarian
# [8] = tested on: OVCAR-3 ovarian
# [9] = tested on: HS 578T breast
# [10] = tested on: NCI/ADR-RES ovarian
# [11] = tested on: T-47D breast
# [12] = tested on: BT-549 breast
# [13] = tested on: MDA-MB-435 melanoma
# [14] = tested on: SW-620 colon
# [15] = tested on: MCF7 breast
# [16] = tested on: HCT-116 colon
# [17] = tested on: HCC-2998 colon
# [18] = tested on: KM12 colon
# [19] = tested on: RPMI-8226 leukemia
SMILES,growth [1],growth [2],growth [3],growth [4] [%],growth [5] [%],growth [6] [%],growth [7],growth [8],growth [9] [%],growth [10],growth [11] [%],growth [12] [%],growth [13],growth [14],growth [15],growth [16],growth [17],growth [18],growth [19] [%]
C=CC[n+]1ccc(-c2cc[n+](CC=C)cc2)cc1,88.8%,93.9%,61.3%,126,37.6,108,13.6%,40.7%,116,111%,82.1,109,104%,114%,89.7%,98.5%,95.4%,65.3%,
CC12CCC3C(C=CC4=C(N)C(=O)CCC43C)C1CCC2=O (centres undefined),57.2%,-18.1% (active),44%,108,62,120,49.5%,64.6%,113,68.7%,73.7,82.6,113%,15.4%,-16% (active),6.15% (active),96%,39.5%,
COC1OC(CO)C(O)C(O)[CH]1[Hg][O]C(C)=O (centres undefined),91.1%,64.3%,103%,102,95.6,117,86.9%,75.9%,89.8,92.4%,63.8,103,93.7%,89%,53.2%,102%,106%,94.5%,
COc1ccc(S(=O)(=O)N(Cc2ccc3c(c2)C=CC(C)(C)O3)c2ccccc2)cc1OC,74.4%,75.9%,79.9%,103,70.6,90.7,75.6%,74.3%,91.1,68.7%,55.1,54,87.3%,87.1%,50.7%,63%,73.6%,88.7%,
Fc1ccc(N2COOC3(OOC2)C2CC4CC(C2)CC3C4)cc1,92.8%,-19.2% (active),86.7%,98.6,101,105,16.5%,97%,109,53.2%,75.7,95.4,94.4%,109%,76.1%,90.9%,106%,82.7%,
COc1ccc(/C=C\c2cc(OC)c(OC)c(OC)c2)c(NS(=O)(=O)c2ccc(C)cc2)c1O,20.8%,17.2%,25.1%,38.8,31.5,25.1,32.2%,-30.9% (active),39.9,7.57% (active),96.4,30.6,-33.1% (active),24.9%,14.3%,8.54% (active),18.7%,3.96% (active),
Nc1ccc2c(c1)Cc1cc(Br)ccc1-2,71%,84.6%,107%,110,99.9,101,104%,114%,111,101%,102,,111%,108%,64.7%,98.2%,99.7%,105%,
COC(=O)[C@@H](C)C[C@H](Cc1ccccc1)NC(=O)c1csc([C@@H](C[C@H](C(C)C)N(C)C(=O)[C@H](C)NC(=O)[C@H]2CCCN2C)OC(C)=O)n1,42.6%,14.1%,58.3%,110,88.9,73.2,58.1%,17.9%,17.6,92.4%,50.9,36.9,-27.1% (active),28.5%,,,62.8%,30.7%,
CCOC(=O)c1c(C)n(Cc2ccccc2)c2cc(CN(C)C)c(O)cc12,52.7%,17.8%,80.7%,69.3,68.1,70.4,,79.4%,61.1,63.5%,61.1,64.7,80.3%,63%,55.3%,51.7%,55.4%,76.5%,
CCCCCCCCCCCCCCCCCCOc1ccccc1COP(=O)(O)OOCC[N+](C)(C)C,-36.1% (active),-8.81% (active),-30.5% (active),40.5,34.6,36.2,-74.1% (active),-29.2% (active),15.6,88.5%,16.8,25.5,7.62% (active),6.94% (active),16.2%,1.15% (active),-8.6% (active),0.411% (active),
CCCCCCCC[n+]1ccc2ccccc2c1,58%,47.8%,55.7%,88.5,46.4,62.9,64.1%,50.2%,76.1,,27.1,32.3,46.2%,75.9%,41.1%,46.5%,,46.1%,
CCCCCCCCC(CO)NCCc1ccccc1 (centres undefined),60.5%,76.7%,81.1%,101,108,102,105%,107%,106,112%,96,114,103%,96.2%,103%,78.8%,111%,99.9%,
CNC(=O)Oc1ccc(N(C)C)cc1C(C)C,75.3%,123%,105%,99.8,85.9,105,109%,97.7%,94.8,107%,101,73.6,91.7%,116%,91%,95.9%,,112%,
CC(=O)OC1CCC2C3CCC4=C/C(=N/OC(=O)c5ccc(N(CCCl)CCCl)cc5)CCC4(C)C3CC(C)C12 (centres undefined),57.7%,-7.87% (active),54.5%,101,72,114,-59.1% (active),59.7%,26.3,-13.2% (active),43.8,110,78.3%,83.4%,99.3%,54.6%,98.6%,73.6%,
O=C1CN=C(c2ccc(Cl)cc2)c2sccc2N1,95.6%,87.1%,101%,104,102,113,108%,109%,99.6,109%,95.3,103,109%,110%,96.5%,101%,116%,103%,
NC(=Nc1ccccc1)N[N+](=O)[O-],89.2%,,119%,91.4,96.5,98.4,121%,110%,97.5,101%,97,88.5,118%,97.8%,100%,101%,98.8%,106%,104
CC1(C)N=C(N)N=C(N)N1c1ccc(OCCCNC(=O)Nc2ccc(S(=O)(=O)F)cc2)c(Cl)c1,33.4%,,31.5%,48,54.3,58.5,17.9%,27.4%,83.6,115%,52.4,60.9,31.5%,20.6%,18.4%,14.8%,15.3%,22%,24.6

# — PubChem BioAssay (NCI)
